According to publication PMC7862700, “An all-to-all approach to the identification of sequence-specific readers for epigenetic DNA modifications on cytosine”:

Experiments:
Assay in all cases: DAPPL (digital affinity profiling via proximity ligation, sequencing); 10 mM Tris-HCl pH 7.5, 50 mM NaCl, 1 mM DTT, 4% glycerol, room temperature, 30 min; GST-TFs on glutathione beads, 16-mer random dsDNA library, 0.1% formaldehyde crosslink after washing; high values mean tight binding
FEV = molecular target: T1, FEV (Homo sapiens, UniProt Q99581 1-238); settings: protein: recombinant; tags: N-terminal GST; dsDNA, one strand shown
T1 sequence: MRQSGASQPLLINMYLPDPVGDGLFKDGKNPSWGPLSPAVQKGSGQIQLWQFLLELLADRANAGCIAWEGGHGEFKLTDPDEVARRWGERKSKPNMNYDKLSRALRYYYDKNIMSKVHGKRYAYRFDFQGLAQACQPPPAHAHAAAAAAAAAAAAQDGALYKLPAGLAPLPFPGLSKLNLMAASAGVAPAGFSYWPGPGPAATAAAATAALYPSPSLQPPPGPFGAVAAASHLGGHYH
Summary of the method: (§1)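 Binding signal is given per hexamer as its read frequency for a factor divided by its frequency in the tag-only sample. GST-fused human transcription factors were expressed in yeast, captured on glutathione beads, barcoded with DNA and pooled with that sample, then incubated with 200 nmole of a 16-mer random double-stranded DNA library in Tris/NaCl/DTT/glycerol buffer for 30 min at room temperature. The pools were then washed, crosslinked, proximity-ligated, amplified by PCR and sequenced on an Illumina NextSeq500.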

ETV5 = ETV5 (Homo sapiens, UniProt P41161 1-510); settings: protein: recombinant; tags: N-terminal GST; dsDNA, one strand shown
Sequence of ETV5 (P41161 whole entry): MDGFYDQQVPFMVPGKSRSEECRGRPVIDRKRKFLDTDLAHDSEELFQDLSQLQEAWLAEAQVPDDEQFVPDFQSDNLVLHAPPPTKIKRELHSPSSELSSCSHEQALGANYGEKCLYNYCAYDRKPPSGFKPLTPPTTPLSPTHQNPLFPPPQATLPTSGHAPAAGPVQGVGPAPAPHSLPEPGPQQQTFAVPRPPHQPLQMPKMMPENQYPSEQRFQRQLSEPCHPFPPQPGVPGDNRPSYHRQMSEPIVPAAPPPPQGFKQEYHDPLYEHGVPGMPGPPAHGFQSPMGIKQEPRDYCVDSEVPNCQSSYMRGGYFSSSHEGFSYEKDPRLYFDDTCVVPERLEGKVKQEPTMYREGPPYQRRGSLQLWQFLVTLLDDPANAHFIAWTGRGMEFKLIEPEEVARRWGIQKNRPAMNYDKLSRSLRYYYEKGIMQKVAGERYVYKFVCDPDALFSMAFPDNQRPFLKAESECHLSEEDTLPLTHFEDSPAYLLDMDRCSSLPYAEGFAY
Summary of the method: as §1

HSF1 = HSF1 (Homo sapiens, UniProt Q00613 1-529); settings: protein: recombinant; tags: N-terminal GST; chain copies: 3; dsDNA, one strand shown
Sequence of HSF1 (Q00613 whole entry): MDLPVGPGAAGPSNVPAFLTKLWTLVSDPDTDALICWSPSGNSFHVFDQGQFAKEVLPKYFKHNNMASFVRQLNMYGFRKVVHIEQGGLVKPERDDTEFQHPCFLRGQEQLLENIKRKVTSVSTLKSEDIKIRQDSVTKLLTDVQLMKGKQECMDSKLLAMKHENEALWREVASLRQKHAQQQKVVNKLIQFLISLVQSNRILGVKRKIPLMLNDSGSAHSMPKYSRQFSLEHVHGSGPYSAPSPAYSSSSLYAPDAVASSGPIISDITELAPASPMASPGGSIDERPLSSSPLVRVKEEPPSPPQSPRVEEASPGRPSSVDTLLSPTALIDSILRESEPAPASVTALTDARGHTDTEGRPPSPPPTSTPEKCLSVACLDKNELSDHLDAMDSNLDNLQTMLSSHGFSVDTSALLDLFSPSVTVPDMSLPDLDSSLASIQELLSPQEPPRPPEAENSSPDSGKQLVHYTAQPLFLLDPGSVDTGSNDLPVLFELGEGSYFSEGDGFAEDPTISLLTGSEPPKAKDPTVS
Summary of the method: as §1

SPIC = molecular target: T2, SPIC (Homo sapiens, UniProt Q8N5J4 1-248); settings: protein: recombinant; tags: N-terminal GST; dsDNA, one strand shown
T2 sequence: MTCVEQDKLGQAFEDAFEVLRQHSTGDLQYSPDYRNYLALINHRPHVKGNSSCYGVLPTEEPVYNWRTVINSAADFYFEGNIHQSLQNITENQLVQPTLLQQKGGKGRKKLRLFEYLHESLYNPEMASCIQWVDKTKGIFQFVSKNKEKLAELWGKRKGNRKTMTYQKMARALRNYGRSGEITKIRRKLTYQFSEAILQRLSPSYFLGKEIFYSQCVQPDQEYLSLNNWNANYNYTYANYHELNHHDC
Summary of the method: as §1

ELF4 = ELF4 (Homo sapiens, UniProt Q99607 1-663); settings: protein: recombinant; tags: N-terminal GST; dsDNA, one strand shown
Sequence of ELF4 (Q99607 whole entry): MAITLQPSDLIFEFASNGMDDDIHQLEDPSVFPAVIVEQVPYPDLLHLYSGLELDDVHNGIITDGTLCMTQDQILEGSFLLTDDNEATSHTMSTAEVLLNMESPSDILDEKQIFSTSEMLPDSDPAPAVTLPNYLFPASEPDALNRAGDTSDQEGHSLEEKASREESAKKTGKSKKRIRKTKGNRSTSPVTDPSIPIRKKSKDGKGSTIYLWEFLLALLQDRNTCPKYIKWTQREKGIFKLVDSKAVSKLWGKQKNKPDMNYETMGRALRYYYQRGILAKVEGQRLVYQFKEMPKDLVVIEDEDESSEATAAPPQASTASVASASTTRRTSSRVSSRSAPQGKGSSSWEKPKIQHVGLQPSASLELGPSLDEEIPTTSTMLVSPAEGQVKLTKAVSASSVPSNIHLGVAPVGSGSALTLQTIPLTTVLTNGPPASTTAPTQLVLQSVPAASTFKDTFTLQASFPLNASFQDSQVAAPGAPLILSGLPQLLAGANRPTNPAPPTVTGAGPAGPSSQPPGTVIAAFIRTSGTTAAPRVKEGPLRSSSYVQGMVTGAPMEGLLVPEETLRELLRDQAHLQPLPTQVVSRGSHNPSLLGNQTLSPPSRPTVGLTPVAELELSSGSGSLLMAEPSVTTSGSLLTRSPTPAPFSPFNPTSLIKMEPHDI
Summary of the method: as §1

ELK4 = molecular target: T3, ELK4 (Homo sapiens, UniProt P28324-2 1-405); settings: protein: recombinant; tags: N-terminal GST; dsDNA, one strand shown
T3 sequence: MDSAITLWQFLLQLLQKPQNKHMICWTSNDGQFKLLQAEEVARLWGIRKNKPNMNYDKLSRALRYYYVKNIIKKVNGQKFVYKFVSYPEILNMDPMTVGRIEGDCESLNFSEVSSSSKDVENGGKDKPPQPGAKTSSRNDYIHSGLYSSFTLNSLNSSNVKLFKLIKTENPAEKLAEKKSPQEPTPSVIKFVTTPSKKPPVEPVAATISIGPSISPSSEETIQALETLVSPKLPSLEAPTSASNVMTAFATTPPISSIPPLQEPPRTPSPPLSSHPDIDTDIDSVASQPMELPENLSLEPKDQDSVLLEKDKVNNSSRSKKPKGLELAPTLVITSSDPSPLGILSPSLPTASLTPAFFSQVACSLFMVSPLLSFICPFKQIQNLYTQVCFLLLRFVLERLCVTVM
Summary of the method: as §1

ETV2 = molecular target: T4, ETV2 (Homo sapiens, UniProt O00321 1-342); settings: protein: recombinant; tags: N-terminal GST; dsDNA, one strand shown
T4 sequence: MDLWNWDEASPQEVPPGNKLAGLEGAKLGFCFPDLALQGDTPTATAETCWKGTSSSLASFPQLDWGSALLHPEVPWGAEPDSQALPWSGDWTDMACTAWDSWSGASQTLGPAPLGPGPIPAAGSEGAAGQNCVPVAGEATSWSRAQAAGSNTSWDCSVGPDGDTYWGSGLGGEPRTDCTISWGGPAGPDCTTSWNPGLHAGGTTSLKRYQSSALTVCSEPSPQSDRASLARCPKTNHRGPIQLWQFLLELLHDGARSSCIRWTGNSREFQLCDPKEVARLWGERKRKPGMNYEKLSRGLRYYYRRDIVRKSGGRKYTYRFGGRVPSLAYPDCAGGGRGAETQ
Summary of the method: as §1

ELF3 = molecular target: T5, ELF3 (Homo sapiens, UniProt P78545 1-371); settings: protein: recombinant; tags: N-terminal GST; dsDNA, one strand shown
T5 sequence: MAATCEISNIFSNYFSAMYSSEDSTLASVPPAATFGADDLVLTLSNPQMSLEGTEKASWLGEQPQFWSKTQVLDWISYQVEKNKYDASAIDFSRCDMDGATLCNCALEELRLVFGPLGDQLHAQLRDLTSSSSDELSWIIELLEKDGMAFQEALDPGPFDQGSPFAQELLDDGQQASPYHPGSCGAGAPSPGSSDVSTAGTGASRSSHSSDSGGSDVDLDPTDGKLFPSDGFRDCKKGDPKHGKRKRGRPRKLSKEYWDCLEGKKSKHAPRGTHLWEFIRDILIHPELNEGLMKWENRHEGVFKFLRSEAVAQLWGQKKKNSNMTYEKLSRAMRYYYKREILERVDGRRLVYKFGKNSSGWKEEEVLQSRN
Summary of the method: as §1

CRX = CRX (Homo sapiens, UniProt O43186 1-299); settings: protein: recombinant; tags: N-terminal GST; dsDNA, one strand shown
Sequence of CRX (O43186 whole entry): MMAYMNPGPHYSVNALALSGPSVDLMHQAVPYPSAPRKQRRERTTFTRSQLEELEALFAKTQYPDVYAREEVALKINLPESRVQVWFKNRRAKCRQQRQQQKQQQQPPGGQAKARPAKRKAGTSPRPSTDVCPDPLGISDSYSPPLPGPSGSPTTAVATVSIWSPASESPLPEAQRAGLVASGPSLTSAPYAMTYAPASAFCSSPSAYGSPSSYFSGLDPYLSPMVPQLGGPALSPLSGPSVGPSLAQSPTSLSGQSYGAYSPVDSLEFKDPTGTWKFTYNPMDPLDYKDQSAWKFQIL
Summary of the method: as §1

ETV1 = ETV1 (Homo sapiens, UniProt P50549 1-477); settings: protein: recombinant; tags: N-terminal GST; dsDNA, one strand shown
Sequence of ETV1 (P50549 whole entry): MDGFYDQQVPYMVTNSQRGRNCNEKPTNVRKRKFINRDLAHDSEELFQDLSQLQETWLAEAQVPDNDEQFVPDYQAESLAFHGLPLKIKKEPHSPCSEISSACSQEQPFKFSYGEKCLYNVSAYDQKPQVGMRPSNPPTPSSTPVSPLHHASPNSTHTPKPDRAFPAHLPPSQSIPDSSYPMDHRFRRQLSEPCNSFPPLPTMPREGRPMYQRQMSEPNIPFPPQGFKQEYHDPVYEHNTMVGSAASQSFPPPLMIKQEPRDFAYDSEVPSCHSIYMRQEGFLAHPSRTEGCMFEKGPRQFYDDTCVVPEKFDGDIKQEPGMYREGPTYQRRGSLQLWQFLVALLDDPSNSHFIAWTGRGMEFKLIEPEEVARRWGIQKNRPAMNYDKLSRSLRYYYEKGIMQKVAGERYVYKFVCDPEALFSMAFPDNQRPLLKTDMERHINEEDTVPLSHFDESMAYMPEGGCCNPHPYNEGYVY
Summary of the method: as §1

ERF = molecular target: T6, ERF (Homo sapiens, UniProt P50548 1-548); settings: protein: recombinant; tags: N-terminal GST; dsDNA, one strand shown
T6 sequence: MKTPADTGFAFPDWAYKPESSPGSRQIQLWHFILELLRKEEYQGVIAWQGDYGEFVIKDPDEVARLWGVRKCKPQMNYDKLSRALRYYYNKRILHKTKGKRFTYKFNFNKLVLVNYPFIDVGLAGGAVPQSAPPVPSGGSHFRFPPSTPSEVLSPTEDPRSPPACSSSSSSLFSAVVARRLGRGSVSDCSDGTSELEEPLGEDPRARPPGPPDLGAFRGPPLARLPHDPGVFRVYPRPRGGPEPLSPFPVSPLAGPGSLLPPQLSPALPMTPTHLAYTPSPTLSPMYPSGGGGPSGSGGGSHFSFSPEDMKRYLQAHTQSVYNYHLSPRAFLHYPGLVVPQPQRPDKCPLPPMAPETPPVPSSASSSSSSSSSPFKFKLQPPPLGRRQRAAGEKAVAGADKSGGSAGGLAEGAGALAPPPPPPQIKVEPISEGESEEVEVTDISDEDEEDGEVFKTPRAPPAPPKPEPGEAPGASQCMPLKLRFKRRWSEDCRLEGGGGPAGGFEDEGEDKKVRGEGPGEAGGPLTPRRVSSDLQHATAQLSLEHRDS
Summary of the method: as §1

ETV3L = molecular target: T7, ETV3L (Homo sapiens, UniProt Q6ZN32 1-361); settings: protein: recombinant; tags: N-terminal GST; dsDNA, one strand shown
T7 sequence: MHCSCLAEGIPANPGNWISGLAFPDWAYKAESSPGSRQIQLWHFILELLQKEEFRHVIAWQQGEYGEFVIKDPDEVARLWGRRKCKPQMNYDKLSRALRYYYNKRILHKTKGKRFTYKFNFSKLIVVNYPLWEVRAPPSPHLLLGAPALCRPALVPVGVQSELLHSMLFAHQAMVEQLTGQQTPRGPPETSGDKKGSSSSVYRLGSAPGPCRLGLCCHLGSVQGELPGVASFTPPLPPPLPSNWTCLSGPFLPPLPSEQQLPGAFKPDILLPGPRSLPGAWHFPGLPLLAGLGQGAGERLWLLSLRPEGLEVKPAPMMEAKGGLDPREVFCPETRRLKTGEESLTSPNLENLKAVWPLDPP
Summary of the method: as §1

ETS2 = molecular target: T8, ETS2 (Homo sapiens, UniProt P15036 1-469); settings: protein: recombinant; tags: N-terminal GST; dsDNA, one strand shown
T8 sequence: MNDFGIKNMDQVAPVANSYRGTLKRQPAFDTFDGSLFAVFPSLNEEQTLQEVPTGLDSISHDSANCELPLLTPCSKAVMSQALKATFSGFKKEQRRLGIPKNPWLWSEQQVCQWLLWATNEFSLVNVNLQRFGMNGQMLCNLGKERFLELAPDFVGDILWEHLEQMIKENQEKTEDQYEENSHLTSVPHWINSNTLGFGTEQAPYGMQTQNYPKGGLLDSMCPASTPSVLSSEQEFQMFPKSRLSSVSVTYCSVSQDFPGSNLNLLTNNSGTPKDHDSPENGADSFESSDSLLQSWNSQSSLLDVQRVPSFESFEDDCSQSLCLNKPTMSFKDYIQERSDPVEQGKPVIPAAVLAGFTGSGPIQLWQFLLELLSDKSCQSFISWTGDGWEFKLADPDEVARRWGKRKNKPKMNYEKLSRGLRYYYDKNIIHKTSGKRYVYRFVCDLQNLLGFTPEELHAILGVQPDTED
Summary of the method: as §1

SPDEF = molecular target: T9, SPDEF (Homo sapiens, UniProt O95238 1-335); settings: protein: recombinant; tags: N-terminal GST; dsDNA, one strand shown
T9 sequence: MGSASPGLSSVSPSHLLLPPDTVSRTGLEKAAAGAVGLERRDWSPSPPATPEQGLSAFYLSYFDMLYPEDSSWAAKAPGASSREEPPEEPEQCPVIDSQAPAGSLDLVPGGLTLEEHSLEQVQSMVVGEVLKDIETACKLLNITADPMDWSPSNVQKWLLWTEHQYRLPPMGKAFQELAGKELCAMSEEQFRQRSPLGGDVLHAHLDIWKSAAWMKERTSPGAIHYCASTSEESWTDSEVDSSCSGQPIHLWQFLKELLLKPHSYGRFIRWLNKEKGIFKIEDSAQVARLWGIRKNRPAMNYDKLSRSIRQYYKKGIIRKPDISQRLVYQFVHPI
Summary of the method: as §1

ETV7 = molecular target: T10, ETV7 (Homo sapiens, UniProt Q9Y603 1-341); settings: protein: recombinant; tags: N-terminal GST; dsDNA, one strand shown
T10 sequence: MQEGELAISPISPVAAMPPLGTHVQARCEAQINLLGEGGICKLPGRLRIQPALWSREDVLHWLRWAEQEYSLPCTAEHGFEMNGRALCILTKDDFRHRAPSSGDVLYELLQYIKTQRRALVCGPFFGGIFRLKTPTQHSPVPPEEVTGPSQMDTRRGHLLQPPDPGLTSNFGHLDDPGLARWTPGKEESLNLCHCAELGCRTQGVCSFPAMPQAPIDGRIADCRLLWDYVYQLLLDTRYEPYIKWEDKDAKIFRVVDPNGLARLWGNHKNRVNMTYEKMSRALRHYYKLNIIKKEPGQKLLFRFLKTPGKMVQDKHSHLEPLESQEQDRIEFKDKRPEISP
Summary of the method: as §1

ELF5 = molecular target: T11, ELF5 (Homo sapiens, UniProt Q9UKW6-2 1-255); settings: protein: recombinant; tags: N-terminal GST; dsDNA, one strand shown
T11 sequence: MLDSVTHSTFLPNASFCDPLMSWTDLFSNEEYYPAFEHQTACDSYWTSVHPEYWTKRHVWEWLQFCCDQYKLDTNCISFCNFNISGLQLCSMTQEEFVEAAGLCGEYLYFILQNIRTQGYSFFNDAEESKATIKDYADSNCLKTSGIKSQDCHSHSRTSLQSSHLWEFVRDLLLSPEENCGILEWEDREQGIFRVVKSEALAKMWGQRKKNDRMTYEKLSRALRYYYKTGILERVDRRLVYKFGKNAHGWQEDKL
Summary of the method: as §1

ETV3 = molecular target: T12, ETV3 (Homo sapiens, UniProt P41162-2 1-143); settings: protein: recombinant; tags: N-terminal GST; dsDNA, one strand shown
T12 sequence: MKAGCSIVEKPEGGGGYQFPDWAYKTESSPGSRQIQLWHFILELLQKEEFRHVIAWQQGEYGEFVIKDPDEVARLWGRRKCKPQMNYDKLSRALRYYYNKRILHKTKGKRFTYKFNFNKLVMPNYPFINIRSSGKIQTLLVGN
Summary of the method: as §1

ETV6 = ETV6 (Homo sapiens, UniProt P41212 1-452); settings: protein: recombinant; tags: N-terminal GST; dsDNA, one strand shown
Sequence of ETV6 (P41212 whole entry): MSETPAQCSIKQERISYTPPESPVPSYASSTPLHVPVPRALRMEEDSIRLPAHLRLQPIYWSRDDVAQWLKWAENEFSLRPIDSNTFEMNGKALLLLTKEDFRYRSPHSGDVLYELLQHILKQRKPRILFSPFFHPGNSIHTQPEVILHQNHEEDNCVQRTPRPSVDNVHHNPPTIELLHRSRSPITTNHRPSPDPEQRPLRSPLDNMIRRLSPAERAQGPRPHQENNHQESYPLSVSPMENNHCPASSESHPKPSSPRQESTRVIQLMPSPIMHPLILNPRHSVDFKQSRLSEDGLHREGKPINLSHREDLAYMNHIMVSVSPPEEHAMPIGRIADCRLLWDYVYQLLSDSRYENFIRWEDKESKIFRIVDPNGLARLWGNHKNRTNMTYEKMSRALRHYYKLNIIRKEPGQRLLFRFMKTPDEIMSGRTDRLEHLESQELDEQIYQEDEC
Summary of the method: as §1

ATAACT
binding signal (FEV): 1.22 fold enrichment (6-mer frequency, TF over GST control) | binding signal (ETV5): 1.29 fold enrichment (6-mer frequency, TF over GST control) | binding signal (HSF1): 1.15 fold enrichment (6-mer frequency, TF over GST control) | binding signal (SPIC): 1.28 fold enrichment (6-mer frequency, TF over GST control) | binding signal (ELF4): 1.25 fold enrichment (6-mer frequency, TF over GST control) | binding signal (ELK4): 1.22 fold enrichment (6-mer frequency, TF over GST control) | binding signal (ETV2): 1.39 fold enrichment (6-mer frequency, TF over GST control) | binding signal (ELF3): 1.24 fold enrichment (6-mer frequency, TF over GST control) | binding signal (CRX): 1.29 fold enrichment (6-mer frequency, TF over GST control) | binding signal (ETV1): 1.16 fold enrichment (6-mer frequency, TF over GST control) | binding signal (ERF): 1.24 fold enrichment (6-mer frequency, TF over GST control) | binding signal (ETV3L): 1.22 fold enrichment (6-mer frequency, TF over GST control) | binding signal (ETS2): 1.27 fold enrichment (6-mer frequency, TF over GST control) | binding signal (SPDEF): 1.18 fold enrichment (6-mer frequency, TF over GST control) | binding signal (ETV7): 1.24 fold enrichment (6-mer frequency, TF over GST control) | binding signal (ELF5): 1.29 fold enrichment (6-mer frequency, TF over GST control) | binding signal (ETV3): 1.34 fold enrichment (6-mer frequency, TF over GST control) | binding signal (ETV6): 1.27 fold enrichment (6-mer frequency, TF over GST control)
